# Source: PubChem BioAssay (NCATS)
# Results filed as inconclusive are left out. A call without a number means that no potency is given here. Calls of active or inactive are those of the source. Calls come from the whole dose curve; as a rule, active = well fitted curve in the direction sought with a large enough effect; inconclusive = small, poorly fitted or top-dose-only effect, or another doubt; inactive = no such curve, though single readings can be large; an effect the other way counts as inactive or inconclusive.
# Experiment: qHTS Screen of the MIPE 4.0 Collection Against Ewings Sarcoma (RDES) (AID 1259252); note: nearly all actives have a fitted effect of over 35% in size; note: potency is the fitted concentration of half-maximal effect
# Conditions: RD-ES Ewing sarcoma viability, CellTiter-Glo, 48 h; series mostly up to 45.8 µM
# Source text: (§1) There is a large unmet medical need for treatments for Ewing sarcoma, a pediatric sarcoma. We sought to identify compounds that inhibited Ewing sarcoma cells in vitro with the goal to then test promising drugs in two drug combinations in vitro to look for synergistic drug combinations. Promising combinations would then proceed to additional validation, including in vivo testing.
# (§2) Using the NCATS developed oncology compound library called the Mechanism of Interrogation Plate (MIPE), four Ewing sarcoma cell lines were evaluated (TC32, TC71, RDES, EW8). Compounds, in a 12-point titration series, were incubated with cells for 48 hours and the read out was cell viability (CellTiter-Glo from Promega). These initial experiments were used to select appropriate concentrations of each single agent for subsequent two-drug matrix combinations such that the concentrations in the matrices would span both activity and non-activity.
# (§3) Cells, in the log phase of growth, were seeded in 5 uL of RPMI plus 5% FBS, […] L-glutamine, 100 U/ml penicillin and 100 ug/ml streptomycin into 1536-well solid-bottom white tissue culture treated Greiner Bio One Plates (789173-F) using a MultiDrop Combi (Thermofisher Scientific) dispenser and a small sterile cassette. One column was media alone to be used as a :"no cells" control. The plates were then covered with sterilized stainless steel gasketed lids from Kalypsys. After allowing cells to attach for 4 hours, 23 nL of test compound or control (negative control DMSO and positive control 9.2 uM Bortezomib-final) were added from a 1536-well polypropylene compound source plate to each well using a 1536 head pin tool from Kalypsys. Cells were then incubated for 48 hours at 37C, 95% relative humidity and 5% CO2. After 48 hours, plates were removed from the incubator and 3 uL of CellTiter-Glo (Promega) was added using an Aurora Flying Reagent Dispenser Bioraptor. Plates were incubated at room temperature for 10 minutes prior to reading the luminescence on the Viewlux (PerkinElmer). The relative luciferase units are used to calculate the percent activity using the activity of DMSO in the cells and no cells columns for normalization of no inhibition and full inhibition respectively.
row,SMILES,Potency
1,C[C@]12CC[C@@H]3c4ccc(OC(=O)N(CCCl)CCCl)cc4CC[C@H]3[C@@H]1CC[C@@H]2OP(=O)(O)O,inactive
2,CC(C)C[C@H](CN)CC(=O)O,inactive
3,CN1C(=O)COc2c(C(=O)NC3CN4CCC3CC4)cc(Cl)cc21 (stereo not drawn),inactive
4,CCC1(c2ccc(N)cc2)CCC(=O)NC1=O (stereo not drawn),inactive
5,CC(NC(C)(C)C)C(=O)c1cccc(Cl)c1 (stereo not drawn),inactive
6,C[C@](O)(CS(=O)(=O)c1ccc(F)cc1)C(=O)Nc1ccc(C#N)c(C(F)(F)F)c1,1.87 µM (active)
7,CC(C)c1cccc(C(C)C)c1O,inactive

# Experiment: qHTS Screen of the MIPE 4.0 Collection Against Ewings Sarcoma (TC71) (AID 1259253); note: nearly all actives have a fitted effect of over 40% in size; note: potency is the fitted concentration of half-maximal effect
# Conditions: TC71 Ewing sarcoma viability, CellTiter-Glo, 48 h; series mostly up to 45.8 µM
# Source text: as §1, §2, §3
row,SMILES,Potency
1,C[C@]12CC[C@@H]3c4ccc(OC(=O)N(CCCl)CCCl)cc4CC[C@H]3[C@@H]1CC[C@@H]2OP(=O)(O)O,inactive
2,CN1C(=O)COc2c(C(=O)NC3CN4CCC3CC4)cc(Cl)cc21 (stereo not drawn),inactive
3,CCC1(c2ccc(N)cc2)CCC(=O)NC1=O (stereo not drawn),inactive
4,O=P1(N(CCCl)CCCl)NCCCO1 (stereo not drawn),inactive
5,CC(NC(C)(C)C)C(=O)c1cccc(Cl)c1 (stereo not drawn),inactive
6,C[C@](O)(CS(=O)(=O)c1ccc(F)cc1)C(=O)Nc1ccc(C#N)c(C(F)(F)F)c1,3.72 µM (active)
7,CC(C)c1cccc(C(C)C)c1O,inactive

# Experiment: qHTS Screen of the MIPE 4.0 Collection Against Ewings Sarcoma (EW8) (AID 1259255); note: nearly all actives have a fitted effect of over 35% in size
# Conditions: EW8 Ewing sarcoma viability, CellTiter-Glo, 48 h; series mostly up to 45.8 µM
# Source text: as §1, §2, §3
row,SMILES,outcome
1,C[C@]12CC[C@@H]3c4ccc(OC(=O)N(CCCl)CCCl)cc4CC[C@H]3[C@@H]1CC[C@@H]2OP(=O)(O)O,inactive
2,CC(C)C[C@H](CN)CC(=O)O,inactive
3,CN1C(=O)COc2c(C(=O)NC3CN4CCC3CC4)cc(Cl)cc21 (stereo not drawn),inactive
4,CCC1(c2ccc(N)cc2)CCC(=O)NC1=O (stereo not drawn),inactive
5,CN1C(=O)CCS(=O)(=O)C1c1ccc(Cl)cc1 (stereo not drawn),inactive
6,O=P1(N(CCCl)CCCl)NCCCO1 (stereo not drawn),inactive
7,CC(NC(C)(C)C)C(=O)c1cccc(Cl)c1 (stereo not drawn),inactive
8,CC(C)c1cccc(C(C)C)c1O,inactive

# Experiment: qHTS Screen of the MIPE 4.0 Collection Against Ewings Sarcoma (TC32) (AID 1259256); note: nearly all actives have a fitted effect of over 45% in size; note: potency is the fitted concentration of half-maximal effect
# Conditions: TC32 Ewing sarcoma viability, CellTiter-Glo, 48 h; series mostly up to 45.8 µM
# Source text: as §1, §2, §3
row,SMILES,Potency
1,C[C@]12CC[C@@H]3c4ccc(OC(=O)N(CCCl)CCCl)cc4CC[C@H]3[C@@H]1CC[C@@H]2OP(=O)(O)O,inactive
2,CN1C(=O)COc2c(C(=O)NC3CN4CCC3CC4)cc(Cl)cc21 (stereo not drawn),inactive
3,CCC1(c2ccc(N)cc2)CCC(=O)NC1=O (stereo not drawn),inactive
4,O=P1(N(CCCl)CCCl)NCCCO1 (stereo not drawn),0.0021 µM (active)
5,O=C(O)CCCc1ccc(N(CCCl)CCCl)cc1,inactive
6,C[C@]12CC[C@H]3[C@@H](CC[C@@]45O[C@H]4C(O)=C(C#N)C[C@]35C)[C@H]1CC[C@H]2O,20.9 µM (active)
7,CC(NC(C)(C)C)C(=O)c1cccc(Cl)c1 (stereo not drawn),inactive
8,C[C@](O)(CS(=O)(=O)c1ccc(F)cc1)C(=O)Nc1ccc(C#N)c(C(F)(F)F)c1,4.69 µM (active)
9,CC(C)c1cccc(C(C)C)c1O,inactive

# Experiment: qHTS assay to identify small molecule inhibitors of chordoma cells - UCH-1 (AID 1259355); note: nearly all actives have a fitted effect of over 55% in size
# Conditions: UCH-1 chordoma viability, CellTiter-Glo, 48 h, combination; series mostly up to 46.1 µM
# In short: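 Seed 800 cells per well; incubate overnight at 37 C, 5% CO2. Add test compounds (15 concentrations), then the auranofin–topoisomerase-agent combination. Incubate 48hr, add CellTiter-Glo, wait 30min, read luminescence.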
SMILES,outcome,"activity, negative = inhibition"
COP(=S)(OC)SCN1C(=O)c2ccccc2C1=O,inactive,
CNC(C)(C)Cc1ccccc1,inactive,
CN=C1CN(O)C(c2ccccc2)=c2cc(Cl)ccc2=N1,inactive,
CN1C(=O)COc2c(C(=O)NC3CN4CCC3CC4)cc(Cl)cc21 (stereo not drawn),inactive,
O=[N+]([O-])O[C@H]1CO[C@H]2[C@@H]1OC[C@H]2O[N+](=O)[O-],inactive,
C=C(C)[C@H]1CN[C@H](C(=O)O)[C@H]1CC(=O)O,inactive,
CCC1(c2ccc(N)cc2)CCC(=O)NC1=O (stereo not drawn),inactive,
CN1C(=O)CCS(=O)(=O)C1c1ccc(Cl)cc1 (stereo not drawn),inactive,
CC(C)=CC1C(C(=O)OCN2C(=O)C3=C(CCCC3)C2=O)C1(C)C (stereo not drawn),inactive,
Clc1cccc(SC2CCNCC2)n1,inactive,
C[C@@H](N)[C@@H](O)c1ccccc1,inactive,
O=C(N/N=C/c1ccc([N+](=O)[O-])o1)c1cc([N+](=O)[O-])cc([N+](=O)[O-])c1O,inactive,
O=P1(N(CCCl)CCCl)NCCCO1 (stereo not drawn),inactive,
O=C(O)CCCc1ccc(N(CCCl)CCCl)cc1,inactive,
CN1CCC(O)(c2ccc(F)cc2)C(C(=O)c2ccc(F)cc2)C1 (stereo not drawn),inactive,
CN1C(=O)C(O)N=C(c2ccccc2)c2cc(Cl)ccc21 (stereo not drawn),inactive,
CCOC(=O)CC(SP(=S)(OC)OC)C(=O)OCC (stereo not drawn),inactive,
COC(=O)[C@@H](N)CCCN/C(N)=N/[N+](=O)[O-],inactive,
CCC(C)(C)c1ccc(O)cc1,inactive,

SMILES,outcome,"activity, negative = inhibition"
O=C1Nc2ccc(Cl)cc2C(c2ccccc2)=NC1O (stereo not drawn),inactive,
O=C1c2ccccc2C(=O)C1C(=O)C(c1ccccc1)c1ccccc1,inactive,
CC(C)c1c(CN(C)C(C)Cc2ccccc2)n(C)n(-c2ccccc2)c1=O (stereo not drawn),inactive,
CCCCC/C=C\C/C=C\C/C=C\C/C=C\CCCC(=O)NCC(=O)O,,-4.51% [at 4.2 µM] (inactive)
CC(NC(C)(C)C)C(=O)c1cccc(Cl)c1 (stereo not drawn),inactive,
O=C1Nc2ccc(Cl)cc2C(c2ccccc2Cl)=NC1O (stereo not drawn),inactive,
NNc1ccccc1,inactive,
CC(C)N(CCC(C(N)=O)(c1ccccc1)c1ccccn1)C(C)C (stereo not drawn),inactive,
COc1ccc2c(c1)C13CCCC[C@@H]1C(C2)N(C)CC3 (stereo partly drawn),inactive,
CN1C(=O)NC(=O)C(C)(C2=CCCCC2)C1=O (stereo not drawn),inactive,
C[C@](O)(CS(=O)(=O)c1ccc(F)cc1)C(=O)Nc1ccc(C#N)c(C(F)(F)F)c1,inactive,
O=C1OC(c2ccc(O)c(S(=O)(=O)O)c2)(c2ccc(O)c(S(=O)(=O)O)c2)c2c(Br)c(Br)c(Br)c(Br)c21,inactive,
Nc1ccc([As](=O)(O)O)cc1,inactive,
COP(=S)(OC)Oc1ccc(SC)c(C)c1,inactive,
CC(C)NC(C)C,inactive,
NC(=O)CS(=O)C(c1ccccc1)c1ccccc1 (stereo not drawn),inactive,
CC(C)(C)NCC(O)c1cc(Cl)c(N)c(C(F)(F)F)c1 (stereo not drawn),inactive,
CC(C)c1cccc(C(C)C)c1O,inactive,
